The values below come from PubChem BioAssay.

A short description of test [1]: EMT-state selective cytotoxicity in co-culture – imaging, PC-3E GFP, TEM4-18 mCherry, primary screen (AID 1345086;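 active = compounds killing one labelled cell type while sparing the other, by normalised counts and ratio limits, not self-fluorescent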;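 for all read-outs here: cells exposed to compound for 72 h before imaging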;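 for red/green cell ratio (normalised): normalised mesenchymal count divided by normalised epithelial count so high means epithelial killing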). The settings on record: PC-3E GFP / TEM4-18 mCherry co-culture, imaging cell counts, at 1 µM; for red/green cell ratio (normalised): actives lie on both sides, counts scaled to control wells, 1 = unselective.
Test [2] in a line: viability loss with induced miR-34 in A549 – imaging, A549 dox-inducible miR-34, nuclei and caspase counts, primary screen (AID 1347080;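 active = compounds whose cell count with miR-34 switched on is under 0.7 times the count with it off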). The settings on record: A549 miR-34 inducible, Hoechst nuclei count, 48 h.
Test [3] in a line: P. berghei load reduction in hepatocytes – cell-based, HepG2, luciferase luminescence, HepG2 viability, primary screen (AID 624349; in the data active = parasite load remaining mostly below about 12%, no sharp cut-off; inactive = mostly above about 10%;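 note: 100% = mean of DMSO negative control wells on the same plate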). The settings on record: P. berghei liver stage in HepG2, luciferase luminescence, concentration not given here; parasite load remaining: stronger effect = lower value; viability: measured here: HepG2 viability without parasites.
Test [4] in a line: MELAS cybrid and Rieske KO viability enhancers – cell-based, MELAS cybrids, Rieske KO mouse fibroblasts, CellTiter-Glo, primary screen (AID 1508586;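 active = mean z-score across replicates of 1.96 or higher in either the MELAS or the Rieske mutant cell line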;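 note: z relative to plate mean and SD of compound and empty wells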). The settings on record: low glucose. (In ATP-based viability assays light output follows the ATP content of the culture.)
Test [5] has as its target NAD(+) hydrolase SARM1 (Homo sapiens) (UniProt Q6SZW1). Put plainly: blocking NAD cleavage by SARM1 SAM-TIR – cell lysate, NAD-Glo luminescence (AID 1508614;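 active = compound whose remaining NAD level is above about 45 nM, limit read from the data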;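 note: higher remaining NAD means stronger inhibition of SARM1 NADase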). To be noted: SAM-TIR HEK293T lysate NADase, at 1 µM, stronger effect = higher value.
Test [6] addresses Mitogen-activated protein kinase 7 (Homo sapiens) (UniProt Q13164). Briefly: Gal4-ERK5 driven luciferase induction – cell-based, HTS, primary screen (AID 1508626;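 active = luciferase signal above three times the same-plate solvent-only control wells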;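 note: luciferase driven by Gal4-ERK5 fusion binding five Gal4 sites before minimal TATA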). The settings on record: HeLa Gal4-ERK5 transactivation, 18 h, at 5 µM, stronger effect = higher value.
Test [7] in a line: compounds altering circadian rhythm period length – cell-based, LOPAC library, luminescence reporter (AID 2774).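 Note: values are relative to mean of DMSO wells on each plate.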 The settings on record: circadian reporter cells, at 7 µM, actives lie on both sides.
A short description of test [8]: compounds altering viability of human ES cells (AID 493140).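 Note: cells exposed to compounds for four days before counting.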 The settings on record: human embryonic stem cell survival screen; stronger effect = higher value.
The subject of test [9] is Hepatitis C virus NS3 helicase. Put plainly: blockers of NS3h binding to ssDNA – biochemical, fluorescence polarization, LOPAC1280 library, primary screen (AID 687035; in the data active = inhibition above about 37%). To be noted: Purified HCV NS3 helicase, Cy5-dT15 ssDNA binding fluorescence polarization; stronger effect = higher value; concentration not given here.
Test [10] can be described thus: compounds altering Cy5-DNA-NS3h complex signal – biochemical, LOPAC1280, artefact control for HCV NS3 helicase inhibitor project (AID 687037). To be noted: Cy5-DNA-NS3h complex fluorescence interference counterscreen. (In general: A counterscreen serves to expose hits that act by an unwanted route or on another target.)
Test [11] in a line: blockers of cellular phospholipid synthesis – cell-based, LOPAC library, screen 4, primary screen (AID 1347384). To be noted: animal cells, phospholipid biosynthesis inhibition screen; at 10 µM.
The nature of test [12]: galactose survival enhancers in mitochondrial complex I cybrids – cell-based, galactose medium, ATP luminescence, primary screen (AID 1645843;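 active = z-score of at least 1.8 in each of two replicates, scored against plate mean and spread of sample wells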;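 note: positive z means more ATP and so rescue of galactose-driven cybrid death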). To be noted: complex I mutant cybrid cells, 72 h, stronger effect = higher value.
Setting [13] is: measured here: epithelial PC-3E GFP cell survival.
Setting [14] is: measured here: mesenchymal TEM4-18 mCherry cell survival.
Setting [15] is: stronger effect = lower value, cell number ratio, induced over uninduced.
Where [16] appears, read: measured here: relative caspase fold change +Dox/-Dox.
Setting [17] is: measured here: total cells with miR-34 induction, stronger effect = lower value.
The mark [18] stands for this setting: measured here: total cells without miR-34 induction.
The mark [19] stands for this setting: MELAS cybrid survival, CellTiter-Glo 48 h, stronger effect = higher value.
Where [20] appears, read: Rieske KO mouse fibroblast survival, CellTiter-Glo 72 h.

“And” between values parts separate entries of the source, which are not always exact repeats. Equal entries are not always repeated. The source made the active and inactive calls. Unless noted, the rule behind the calls is not given here.

Sequence of NAD(+) hydrolase SARM1 (Homo sapiens) (Q6SZW1 whole entry, looked up, the tested form may be a part): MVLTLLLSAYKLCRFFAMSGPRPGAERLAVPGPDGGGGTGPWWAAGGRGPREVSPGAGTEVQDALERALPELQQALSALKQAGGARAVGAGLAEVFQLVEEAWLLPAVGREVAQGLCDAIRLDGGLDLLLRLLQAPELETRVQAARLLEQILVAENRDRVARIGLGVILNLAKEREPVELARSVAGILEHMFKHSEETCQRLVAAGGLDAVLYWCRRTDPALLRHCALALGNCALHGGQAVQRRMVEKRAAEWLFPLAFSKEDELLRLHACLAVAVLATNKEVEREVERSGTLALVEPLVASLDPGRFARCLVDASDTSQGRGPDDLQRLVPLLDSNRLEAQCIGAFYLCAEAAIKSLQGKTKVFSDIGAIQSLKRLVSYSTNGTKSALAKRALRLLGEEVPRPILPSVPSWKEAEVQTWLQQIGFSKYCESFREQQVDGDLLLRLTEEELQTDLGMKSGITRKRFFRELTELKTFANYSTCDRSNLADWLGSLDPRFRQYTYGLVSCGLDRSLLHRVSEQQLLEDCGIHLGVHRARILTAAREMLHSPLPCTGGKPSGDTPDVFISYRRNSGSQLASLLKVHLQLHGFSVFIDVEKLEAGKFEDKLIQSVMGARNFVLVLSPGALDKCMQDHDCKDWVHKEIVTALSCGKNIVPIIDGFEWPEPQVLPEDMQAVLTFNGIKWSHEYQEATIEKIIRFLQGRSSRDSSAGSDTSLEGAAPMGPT
Sequence of Mitogen-activated protein kinase 7 (Homo sapiens) (Q13164 whole entry, looked up, the tested form may be a part): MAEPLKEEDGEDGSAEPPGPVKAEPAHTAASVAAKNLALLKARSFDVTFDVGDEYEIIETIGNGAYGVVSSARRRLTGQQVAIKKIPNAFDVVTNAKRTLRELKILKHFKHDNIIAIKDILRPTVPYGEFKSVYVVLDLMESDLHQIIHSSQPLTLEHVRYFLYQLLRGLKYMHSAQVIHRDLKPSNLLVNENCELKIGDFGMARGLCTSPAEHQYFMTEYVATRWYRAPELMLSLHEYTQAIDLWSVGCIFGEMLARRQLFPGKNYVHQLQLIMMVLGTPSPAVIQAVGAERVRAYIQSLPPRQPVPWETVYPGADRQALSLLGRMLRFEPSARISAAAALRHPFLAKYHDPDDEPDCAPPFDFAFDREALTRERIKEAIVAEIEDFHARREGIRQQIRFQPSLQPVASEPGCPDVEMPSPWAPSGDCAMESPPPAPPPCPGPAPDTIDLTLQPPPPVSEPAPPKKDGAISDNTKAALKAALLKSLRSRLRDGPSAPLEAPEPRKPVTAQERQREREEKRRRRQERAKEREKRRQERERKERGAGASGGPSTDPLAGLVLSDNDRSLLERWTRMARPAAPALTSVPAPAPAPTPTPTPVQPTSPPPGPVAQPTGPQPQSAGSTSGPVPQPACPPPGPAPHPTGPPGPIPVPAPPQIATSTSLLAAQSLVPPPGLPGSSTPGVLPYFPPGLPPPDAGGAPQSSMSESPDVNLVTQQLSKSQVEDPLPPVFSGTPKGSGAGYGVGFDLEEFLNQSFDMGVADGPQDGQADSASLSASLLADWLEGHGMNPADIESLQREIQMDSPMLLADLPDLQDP

`CCCC[C@@H](CC)COC(=O)C(C#N)=C(c1ccccc1)c1ccccc1`: the red/green cell ratio (normalised) in [1] was 0.92 (inactive). Further, the values for the normalised cell number in test [1] (setting [13]) and in test [1] (setting [14]) were 1.19 and 1.09, respectively. For the same compound, the fold change in test [2] (setting [15]) is 0.897 (inactive); in test [2] (setting [16]) it was 0.819. Besides, the cell count came out at 8030 in test [2] (setting [17]) and 8950 in test [2] (setting [18]).

Broadly, the viability is a read-out of living cells in per cent, often relative to untreated cells. As to `O=C(O)c1ccccc1`, in [3], the parasite load remaining is 29.9% (inactive). The viability in [3] turned out to be 83.9%. Besides, the red/green cell ratio (normalised) in [1] was 1.1 (inactive). Besides, the normalised cell number in [1] (setting [13]) was found to be 1.23; in test [1] (setting [14]) it was 1.35. The fold change in test [2] (setting [15]) was 0.957 (inactive) and 0.932 (inactive); in test [2] (setting [16]), 0.544 and 1.69. Further, the cell count in [2] (setting [17]) is 8250 and 11300; in [2] (setting [18]) it was 8620 and 12100. For the same compound, the z-score was -0.248 (inactive) in test [4] (setting [19]) and -0.209 in test [4] (setting [20]). Also, the remaining NAD in test [5] was 10 nM (inactive). The luciferase signal in [6] was 36 AU (inactive).

By inhibition is commonly meant the drop in the measured response relative to a control, in per cent. As for `CC(C)Cc1ccc([C@H](C)C(=O)O)cc1`, the period change in test [7] is -0.055 h (inactive). Further, the survival in test [8] was 6.58 (inactive). Also, the parasite load remaining in test [3] was 89.2% (inactive). The viability in test [3] worked out at 95.1%. In addition, in test [9], the inhibition was -6% (inactive). For the same compound, in test [10], the fluorescence ratio (interference) is 0.9 (inactive). The red/green cell ratio (normalised) in [1] is 0.85 (inactive). Also, the normalised cell number was 0.93 in test [1] (setting [13]) and 0.79 in [1] (setting [14]). For the same compound, the fold change in test [2] (setting [15]) was 1.1 (inactive) and 0.885 (inactive); in test [2] (setting [16]), 1.11 and 1.2. For the same compound, the cell count in [2] (setting [17]) is 10400 and 9190; in test [2] (setting [18]) it was 9420 and 10400. Besides, the compound was called inactive in [11]. Further, the z-score in [4] (setting [19]) is 0.343 (inactive); in [4] (setting [20]) it was -0.398; in test [12] it was 0.53 (inactive). Further, the remaining NAD in test [5] is 26 nM (inactive).

As for `CCNC1CN(CCCOC)S(=O)(=O)c2sc(S(N)(=O)=O)cc21` (stereo not given), the red/green cell ratio (normalised) in test [1] was 0.72 (inactive). Also, the normalised cell number in test [1] (setting [13]) was determined as 1.22; in [1] (setting [14]), 0.87. In addition, the fold change in [2] (setting [15]) is 0.853 (inactive); in [2] (setting [16]), 0.647. In addition, the cell count in test [2] (setting [17]) was found to be 8320; in test [2] (setting [18]), 9750. The results for the z-score in test [4] (setting [19]) and in [4] (setting [20]) were -0.247 (inactive) and -0.152, respectively.

Regarding `CN1C2CCCC1CC(NC(=O)c1nn(C)c3ccccc13)C2` (stereo not given), in [10], the fluorescence ratio (interference) was 1 (inactive). Also, the red/green cell ratio (normalised) in [1] was 0.96 (inactive). The normalised cell number in test [1] (setting [13]) amounted to 0.99; in [1] (setting [14]) it was 0.95. Moreover, the fold change in test [2] (setting [15]) is 0.966 (inactive) and 0.87 (inactive); in test [2] (setting [16]), 1.65 and 2.43. The cell count is 10200 and 8870 in [2] (setting [17]); 10600 and 10200 in [2] (setting [18]). In addition, the result in test [11] was inactive. Besides, the z-score in test [12] is -0.44 (inactive) and 0.15 (inactive).

As for `c1ccc(C2CN3CCSC3=N2)cc1` (stereo not given), the period change in test [7] was 0.075 h (inactive). In addition, the survival in test [8] is 5.17 (inactive) and 92.1 (inactive). In addition, the parasite load remaining in test [3] is 183% (inactive) and 71.5% (inactive). The viability in [3] was 108% and 76.2%. Further, the inhibition in test [9] is -2% (inactive). Further, in [10], the fluorescence ratio (interference) was 1 (inactive). Further, the red/green cell ratio (normalised) in test [1] is 1.29 (inactive) and 1 (inactive). The normalised cell number is 0.85 and 1.04 in test [1] (setting [13]); 1.1 and 1.05 in [1] (setting [14]). Moreover, the fold change in test [2] (setting [15]) was 0.894 (inactive) and 0.914 (inactive) and 0.823 (inactive); in [2] (setting [16]), 2.54 and 0.996 and 1.2. The cell count in test [2] (setting [17]) is 8980 and 9120 and 8770; in test [2] (setting [18]) it was 10000 and 9980 and 10700. Moreover, the compound was called inactive in test [11]. Further, the z-score in [4] (setting [19]) was 0.49 (inactive); in [4] (setting [20]), 0.36; in test [12], 0.64 (inactive). In addition, the remaining NAD in test [5] is 10 nM (inactive).
